Assay outcomes as filed in PubChem.
Vaccinia Venus – vaccinia inhibition (Venus reporter); Vaccinia virus Venus reporter expression, fluorescence; 0.46% of 330,000 active; Potency, µM (series often up to 36.5 µM), inactives show at the highest dose activity change, negative = inhibition, usual class: inhibitors; AID 720580; calls by dose curve; tested in A549 cells; note: nearly all actives have a fitted effect of over 30% in size
Pf growth 48h – inhibits P. falciparum growth in the first generation, 48 h; P. falciparum luciferase growth in erythrocytes, 48 h; Potency, µM (highest dose often 28.7 µM), for the others: at the highest dose activity change, negative = inhibition, hits mostly inhibitors; 5.9% of 310,000 active; AID 504832
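Luciferase-expressing P. falciparum in infected erythrocytes (2% hematocrit, 0.1% parasitemia final) in RPMI 1640/0.5% Albumax were exposed to compound for 48 hours at 37 C, 5% CO2; growth read as luminescence.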
Pf growth 96h – inhibits malaria parasite growth, 96 h | P. falciparum luciferase reporter growth, 96 h | Potency, µM (doses to about 28.7 µM), for inactives: at the highest dose activity change, negative = inhibition, usual class: inhibitors | 6.9% of 320,000 active | AID 504834
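Readout is luminescence from an integrated firefly luciferase in P. falciparum. Red cells, 2% hematocrit and 0.05% parasitemia final, were cultured with compound through two parasite generations (96 hours) at 37 C, 5% CO2.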
AMA1 RON2 block – AMA1-RON2 (P. falciparum) interaction inhibition; AlphaScreen AMA1-biotinylated RON2 peptide binding; Potency, µM (top dose mostly 58.2 µM), for inactives: top-dose activity change, negative = inhibition, most hits filed as inhibitors; 0.2% of 360,000 active; AID 720542;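 note: 0% = vehicle wells and -100% = peptide control; nearly all actives have a fitted effect of over 45% in size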
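AMA1 (3D7) with his tag at 25 nM final met compounds first, then biotinylated RON2 peptide at 25 nM; detection used donor plus acceptor beads, 10 µg/mL apiece, read by AlphaScreen after 30 min at room temperature.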
VACV mCherry inh – inhibitors of vaccinia virus infection (mCherry reporter signal) | 0.63% of 310,000 active | Potency, µM (top dose mostly 36.5 µM), for the others: at the top dose activity change, negative = inhibition, most hits filed as inhibitors | Vaccinia virus mCherry reporter infection, fluorescence; calls by dose curve; tested in A549 cells; note: nearly all actives have a fitted effect of over 35% in size
* = called active by the depositor; i = inactive; ? = inconclusive; / = no result shown; [ ] = another dose, or the depositor's remark. In the library only some 8.7% were active in any assay of this set; here they are far more common. Unless noted, calls come from the whole dose curve; as a rule, active = well fitted curve in the direction sought with a large enough effect; inconclusive = small, poorly fitted or top-dose-only effect, or another doubt; inactive = no such curve, though single readings can be large; an effect the other way counts as inactive or inconclusive. Unless noted, % is set by controls: 0 for no effect and ±100 for the full control effect; potency is the fitted concentration of half-maximal effect.

SMILES	Vaccinia Venus	Pf growth 48h	Pf growth 96h	AMA1 RON2 block	VACV mCherry inh
Nc1cc(=O)n(Cc2ccccc2)c(=O)n1-c1ccc(F)cc1	-17.9%	16.6%	?	1.7%	-10.8%
CC(C)(C)c1ccc(C(=O)CC(=O)c2cc(Cl)ccc2O)cc1	/	4.65µM*	/	57.0%	/
CCCC(C(=O)NCc1cccc(Cl)c1)N1Cc2ccccc2C1=O (configuration not stated)	-15.2%	/	/	/	-20.3%
CCCCN(C(=O)CCOc1ccc(OCC)cc1)c1c(N)n(Cc2ccccc2)c(=O)[nH]c1=O	-12.7%	/	/	-13.4%	i
COc1ccccc1Cc1nc2ccccc2nc1SCC(=O)Nc1cccc(Cl)c1C	-8.3%	/	/	/	-8.9%
CCOC(=O)c1sc(NC(=O)Nc2ccccc2Cl)cc1C	10µM*	-45.1%	-74.9%	-0.8%	?
COc1cc2c(cc1OC)C(c1cccc([N+](=O)[O-])c1)NC(=O)C2 (configuration not stated)	-12.1%	3.9%	6.57µM*	-3.2%	-5.7%
CC(C)c1ccc2c(c1)CCC1C(C)(CN)CCCC21C (configuration not stated)	?	?	10.4µM*	5.8%	?
CCC1CCc2sc(C(=O)NCC(c3ccc(OC)cc3)N3CCOCC3)cc2C1 (configuration not stated)	/	11.7µM*	?	-3.1%	/
Cc1ccccc1Cn1c(-c2ccc(=O)[nH]c2)nc2ccccc21	/	11.7µM*	7.38µM*	8.4%	/
O=C(COc1ccc(F)cc1)Nc1ccccc1C(=O)OCc1cc(=O)n2ccsc2n1	-24.7%	/	/	/	?
O=C(C[n+]1cc(-c2ccccc2)n2c1CCC2)Nc1nc(-c2ccccc2)cs1	-10.6%	?	?	-3.8%	i
O=C(CCn1c(=S)[nH]c2cc3c(cc2c1=O)OCO3)NCc1cccc(Cl)c1	-1.3%	-14.8%	?	57.8%	i
Nc1nc(-c2ccccc2)[nH]c(=O)c1N=O	12.6µM*	-0.6%	0.0%	5.9%	?
COc1cc(NC(=O)CN(C)CCOc2ccccc2)c(C)cc1[N+](=O)[O-]	/	11.7µM*	?	-1.4%	/
CC[C@@]12C(=O)N(c3cccc(Br)c3)C(=O)N1[C@H](c1cccc(C)c1)[C@@H]1C(=O)N(Cc3ccccc3)C(=O)[C@@H]12	-27.1%	4.15µM*	5.22µM*	-5.0%	-3.1%
CCOc1ccccc1CNC(=O)c1cc(-c2ccc(C)c(C)c2)nc2ccccc12	-10.5%	/	/	/	-9.8%
CCOc1ccc(-c2cc3nc(C4CCN(C(=O)OC(C)(C)C)CC4)c(C(=O)Nc4cccc(Cl)c4C)cn3n2)cc1	-12.1%	/	/	/	-12.4%
O=C(Nc1nnc(SCCC2OCCO2)s1)C1CC(=O)N(c2ccc(F)cc2)C1 (configuration not stated)	-5.2%	?	10.4µM*	-1.3%	-11.4%
O=C(Nc1cc(Cl)cc(Cl)c1)C1CCC(=O)N1Cc1ccccc1Cl (configuration not stated)	/	9.28µM*	?	-13.9%	/
CCOC(=O)[C@H]1[C@H]2COc3cc(OC)ccc3[C@@H]2N2C(=O)c3cc(F)c(F)cc3NC(=O)[C@@]12C	-14.1%	?	13.1µM*	-4.0%	-10.9%
CCOc1ccc(-c2nonc2NC(=O)COc2ccc(C)c(C)c2)cc1OCC	7.7%	/	/	/	i
Cc1ccc(CNC(=O)Cn2cc(S(=O)(=O)Cc3ccccc3Cl)c3ccccc32)cc1	-18.5%	/	/	/	-17.5%
Cc1ccc(Nc2c(-c3ccccn3)nc3cccc(C)n23)cc1	-21.2%	?	?	-84.3%	12.6µM*
CC1(C(=O)O)COC(c2ccc(Cl)cc2)OC1 (configuration not stated)	-6.9%	2.94µM*	7.2%	6.1%	-7.3%
SMILES	Vaccinia Venus	Pf growth 48h	Pf growth 96h	AMA1 RON2 block	VACV mCherry inh
COC(=O)c1cc2c(cc1NC(=O)c1cnn(-c3ccc(C)cc3)c1-n1cccc1)OCO2	-10.8%	/	/	/	-4.8%
CC(C)CN(CCNC(=O)CCN1N=C(c2ccccc2)CCC1=O)CC(C)C	-9.7%	/	/	/	-5.0%
Cc1ccccc1NC(=S)N=Nc1c(O)n(C)c2ccc(S(=O)(=O)N3CCOCC3)cc12	-23.0%	3.29µM*	7.8%	49.6%	-13.6%
Cc1ccc2c(c1)nnn2C1CCN(C(=O)C23CC4CC(CC(C4)C2)C3)CC1	-9.0%	?	13.1µM*	13.6%	-13.8%
CCOC(=O)CC(NC(=O)c1ccco1)c1ccc(C)cc1 (configuration not stated)	-10.7%	2.8%	6.57µM*	4.0%	-10.9%
CCc1cc(-c2[nH]ncc2-c2ccc(OC)cc2)c(O)cc1O	?	?	?	65.9%	?
COc1ccc(Br)cc1/C=N/NC(=O)c1cc(OC)c(OC)c(OC)c1	-19.3%	0.8%	17.7%	-9.0%	?
Cc1ccccc1Nc1nnc(SCC(=O)c2c(N)n(C)c(=O)n(C)c2=O)s1	-12.7%	5.22µM*	?	-19.6%	i
COc1cc(NC(=O)c2csc(N)n2)cc(C(=O)Nc2cccc(C(F)(F)F)c2)c1	?	11.7µM*	?	30.7%	?
COc1ccc(-c2cn[nH]c2-c2ccc(O)cc2O)cc1OC	?	?	9.28µM*	79.1%	-19.1%
COC(=O)C1CCCCN1Cc1ccc2c(c1)CN(Cc1cnn(-c3ccccc3)c1)CCO2 (configuration not stated)	-6.3%	/	/	/	-7.0%
CC1=C(CC(=O)c2ccccc2)C(=O)c2ccccc2C1=O	-27.1%	0.738µM*	0.828µM*	?	?
O=[N+]([O-])c1cccc(/C=N/Nc2nc(NCc3ccccc3)nc(N3CCOCC3)n2)c1	-1.7%	?	?	-1.1%	-19.0%
COC(=O)CC(NC(=O)c1ccco1)c1ccc(C(C)C)cc1 (configuration not stated)	-7.5%	-17.3%	/	1.4%	-10.1%
CCCOc1cccc(C(=O)Nc2cccnc2)c1	-12.5%	-21.2%	?	-3.8%	14.1µM*
Cn1nnc2c[n+](CC(=O)c3ccc(Cl)cc3)cc(Br)c21	-21.1%	-4.3%	-1.5%	-27.8%	?
O=C(Nc1ccc2c(c1)OCO2)c1cccs1	/	53.1%	7.0%	3.3%	/
Cc1ccc(C(=O)NCCC2=CCCCC2)cc1S(=O)(=O)N1CCOCC1	-12.5%	11.7µM*	?	-5.5%	-17.1%
COC(=O)c1cc(-c2ccc(Br)cc2)c2c(=O)n(C)c(=O)n(C)c2n1	/	-10.6%	5.86µM*	0.7%	/
COc1cc(NC(=O)c2cc(C)on2)cc(C(=O)Nc2cccc(C(F)(F)F)c2)c1	?	?	?	-4.7%	?
COc1ccccc1N1CCN(C(=O)c2cc3c(s2)CCC3)CC1	-11.3%	/	13.1µM*	9.1%	/
